Measurements from PubChem BioAssay (EPA / NIEHS).
The source made the active and inactive calls. The calls were made as follows: active = hit-call score of the fitted dose curve at least 0.9, where 1 is the maximum; inactive = score below 0.9.

Tests used:
[1] = read-out: Vascular endothelial growth factor receptor 2 (Homo sapiens) (UniProt P35968); test: BSK_4H_VEGFRII: BioMAP Diversity Plus: 4H Assay for Vascular endothelial growth factor receptor 2 (VEGFR2) Biomarker Activity (AID 2283031); conditions: primary human endothelial cells (HUVEC); actives raise or lower the signal;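 as to AC50: cell-surface VEGFR2 protein level quantified by ELISA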
In short: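 In this multiplexed HUVEC system, biomarker ELISA was performed after 24 h chemical exposure. Parallel SRB staining (TCA fixation, 560 nm) tracked cytotoxicity; DMSO served as baseline.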

[2] = read-out: Human Leukocyte Antigen - DR isotype (HLADR), HLA-DRA (gene 3122); test: BSK_BE3C_HLADR: BioMAP Diversity Plus: BE3C Assay for Human Leukocyte Antigen - DR isotype (HLADR) Biomarker Activity (AID 2283032); conditions: primary human bronchial epithelial cells; actives raise or lower the signal
In short: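 Signal came from an ELISA for HLA-DR in human bronchial epithelial primary cells harvested 24 h after treatment; gain- and loss-of-signal fitting used DMSO controls as reference.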

[3] = read-out: Vascular cell adhesion molecule 1 (VCAM1), VCAM1 (gene 7412); test: BSK_4H_VCAM1: BioMAP Diversity Plus: 4H Assay for Vascular cell adhesion molecule 1 (VCAM1) Biomarker Activity (AID 2283033); conditions: primary human endothelial cells (HUVEC); actives raise or lower the signal;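 as to outcome: cell-surface VCAM-1 protein measured by ELISA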
In short: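 Endpoint derived from bidirectional fitting against DMSO controls of VCAM-1 ELISA signal in umbilical vein endothelial cells sampled at 24 h following treatment.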

[4] = read-out: Interferon-gamma inducible Protein 10 (IP10), CXCL10 (gene 3627); test: BSK_BE3C_IP10: BioMAP Diversity Plus: BE3C Assay for Interferon-gamma inducible Protein 10 (IP10) Biomarker Activity (AID 2283034); conditions: primary human bronchial epithelial cells; actives raise or lower the signal
In short: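 Using primary human bronchial epithelial cultures, the assay captures IP-10 by ELISA one day (24 h) after exposure. Parallel SRB staining of total protein flags overt cytotoxicity. Fits run bidirectionally relative to DMSO.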

[5] = read-out: Monokine induced gamma interferon (MIG), CXCL9 (gene 4283); test: BSK_BE3C_MIG: BioMAP Diversity Plus: BE3C Assay for Monokine induced gamma interferon (MIG) Biomarker Activity (AID 2283035); conditions: primary human bronchial epithelial cells; actives raise or lower the signal;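 as to outcome: MIG protein measured by ELISA in BE3C cultures after 24 h of dosing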
In short: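 MIG level was determined by ELISA after 24 h chemical treatment of primary human bronchial epithelial cells. Values were fitted bidirectionally with DMSO as the negative control and activity baseline.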

[6] = read-out: Transforming growth factor beta 1 (TGFb1), TGFB1 (gene 7040); test: BSK_BE3C_TGFb1: BioMAP Diversity Plus: BE3C Assay for Transforming growth factor beta 1 (TGFb1) Biomarker Activity (AID 2283036;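 as to outcome: TGF-b1 protein level measured by ELISA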); conditions: primary human bronchial epithelial cells; actives raise or lower the signal
In short: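 In this human primary bronchial epithelial system, an ELISA quantified TGF-b1 one day after dosing. Endpoint changes in either direction were fitted relative to DMSO.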

[7] = read-out: Plasminogen activator inhibitor-1 (PAI1), SERPINE1 (gene 5054); test: BSK_BE3C_PAI1: BioMAP Diversity Plus: BE3C Assay for Plasminogen activator inhibitor-1 (PAI1) Biomarker Activity (AID 2283037); conditions: primary human bronchial epithelial cells; actives raise or lower the signal
In short: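 PAI-1 biomarker levels in treated human bronchial epithelial cells are determined by ELISA at 24 h. Both increases and decreases relative to DMSO are fitted.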

[8] = read-out: urokinase plasminogen activator (uPA), PLAU (gene 5328); test: BSK_BE3C_uPA: BioMAP Diversity Plus: BE3C Assay for urokinase plasminogen activator (uPA) Biomarker Activity (AID 2283038); conditions: primary human bronchial epithelial cells; actives raise or lower the signal;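 as to outcome: uPA protein level quantified by ELISA in cell cultures; uPA read one day after compound addition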
In short: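 Using confluent primary human lung bronchial epithelial cultures, we dosed chemicals, waited 24 h, then ran a uPA ELISA, fitting bidirectionally against DMSO.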

[9] = read-out: Urokinase-type plasminogen activator receptor (uPAR), PLAUR (gene 5329); test: BSK_BE3C_uPAR: BioMAP Diversity Plus: BE3C Assay for Urokinase-type plasminogen activator receptor (uPAR) Biomarker Activity (AID 2283039); conditions: primary human bronchial epithelial cells; actives raise or lower the signal;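 as to outcome: uPAR protein level measured by ELISA on the cells; cells exposed to compound for one day before measurement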
In short: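 A uPAR ELISA serves as the readout, taken 24 h after treating primary human bronchial epithelial cells. Responses in either direction are fitted against DMSO, which defines baseline activity.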

[10] = read-out: Interleukin-6 (IL6), IL6 (gene 3569); test: BSK_CASM3C_IL6: BioMAP Diversity Plus: CASM3C Assay for Interleukin-6 (IL6) Biomarker Activity for (AID 2283040); conditions: primary human coronary artery smooth muscle cells; actives raise or lower the signal

CCc1cccc(C)c1N(C(=O)CCl)C(C)COC (configuration not stated)
outcome [1]: inactive | outcome [2]: inactive | outcome [3]: inactive | outcome [4]: inactive | outcome [5]: inactive | outcome [6]: inactive | outcome [7]: inactive | outcome [8]: inactive | outcome [9]: inactive | outcome [10]: inactive

CC(C)N(C(=O)SCC(Cl)=C(Cl)Cl)C(C)C
AC50 [1]: 31.1 µM (active) | outcome [2]: inactive | AC50 [3]: 33.1 µM (active) | outcome [4]: inactive | outcome [5]: inactive | outcome [6]: inactive | outcome [7]: inactive | outcome [8]: inactive | outcome [9]: inactive | outcome [10]: inactive

COP(=O)(OC)C(O)C(Cl)(Cl)Cl (configuration not stated)
outcome [1]: inactive | outcome [2]: inactive | outcome [3]: inactive | outcome [4]: inactive | outcome [5]: inactive | outcome [6]: inactive | outcome [7]: inactive | outcome [8]: inactive | AC50 [9]: 5.49 µM (active) | outcome [10]: inactive

CC(C)=CC1C(C(=O)OCN2C(=O)C3=C(CCCC3)C2=O)C1(C)C (configuration not stated)
outcome [1]: inactive | AC50 [2]: 20 µM (active) | outcome [3]: inactive | outcome [4]: inactive | outcome [5]: inactive | outcome [6]: inactive | outcome [7]: inactive | outcome [8]: inactive | outcome [9]: inactive | outcome [10]: inactive

CCNc1nc(Cl)nc(NC(C)(C)C#N)n1
outcome [1]: inactive | outcome [2]: inactive | outcome [3]: inactive | outcome [4]: inactive | outcome [6]: inactive | outcome [7]: inactive | outcome [8]: inactive | outcome [9]: inactive | outcome [10]: inactive

COP(=O)(OC)SCn1c(=O)oc2cc(Cl)cnc21
outcome [1]: inactive | AC50 [2]: 22 µM (active) | outcome [3]: inactive | AC50 [4]: 31.2 µM (active) | outcome [5]: inactive | outcome [6]: inactive | outcome [7]: inactive | outcome [8]: inactive | outcome [9]: inactive | outcome [10]: inactive

S=C1NCCN1
outcome [1]: inactive | outcome [2]: inactive | outcome [3]: inactive | outcome [4]: inactive | outcome [5]: inactive | outcome [6]: inactive | outcome [7]: inactive | outcome [8]: inactive | AC50 [9]: 0.397 µM (active) | outcome [10]: inactive

CCOP(=O)(OCC)Oc1cc(C)nc(C(C)C)n1
outcome [1]: inactive | outcome [2]: inactive | outcome [3]: inactive | outcome [4]: inactive | outcome [5]: inactive | outcome [6]: inactive | outcome [7]: inactive | outcome [8]: inactive | outcome [9]: inactive | outcome [10]: inactive

CSc1nnc(C(C)(C)C)c(=O)n1N
outcome [1]: inactive | outcome [2]: inactive | outcome [3]: inactive | AC50 [4]: 7.16 µM (active) | outcome [5]: inactive | outcome [6]: inactive | outcome [7]: inactive | outcome [8]: inactive | outcome [9]: inactive | outcome [10]: inactive

C=C(C)[C@H]1Cc2c(ccc3c2O[C@@H]2COc4cc(OC)c(OC)cc4[C@@H]2C3=O)O1
AC50 [1]: 3.97 µM (active) | AC50 [2]: 6.33 µM (active) | AC50 [3]: 8.68 µM (active) | AC50 [4]: 20 µM (active) | outcome [5]: inactive | outcome [6]: inactive | outcome [7]: inactive | outcome [8]: inactive | outcome [9]: inactive | outcome [10]: inactive

CC(C)[C@H](C(=O)O[C@H](C#N)c1cccc(Oc2ccccc2)c1)c1ccc(Cl)cc1
outcome [1]: inactive | outcome [2]: inactive | AC50 [3]: 2.95 µM (active) | outcome [4]: inactive | outcome [5]: inactive | outcome [6]: inactive | outcome [7]: inactive | outcome [8]: inactive | AC50 [9]: 5.23 µM (active) | outcome [10]: inactive

C[Si](Cn1cncn1)(c1ccc(F)cc1)c1ccc(F)cc1
outcome [1]: inactive | outcome [2]: inactive | outcome [3]: inactive | outcome [4]: inactive | outcome [5]: inactive | outcome [6]: inactive | outcome [7]: inactive | outcome [8]: inactive | outcome [9]: inactive | outcome [10]: inactive

O=c1ccc(=O)[nH][nH]1
outcome [1]: inactive | outcome [2]: inactive | outcome [3]: inactive | outcome [4]: inactive | outcome [5]: inactive | outcome [6]: inactive | outcome [7]: inactive | outcome [8]: inactive | outcome [9]: inactive | outcome [10]: inactive

O=C(O)c1cc(Oc2ccc(C(F)(F)F)cc2Cl)ccc1[N+](=O)[O-]
outcome [1]: inactive | outcome [2]: inactive | outcome [3]: inactive | outcome [4]: inactive | outcome [5]: inactive | outcome [6]: inactive | outcome [7]: inactive | outcome [8]: inactive | outcome [9]: inactive | outcome [10]: inactive

CC[C@H](C)[C@H]1O[C@]2(C=C[C@@H]1C)C[C@@H]1C[C@@H](C/C=C(\C)[C@@H](O[C@H]3C[C@H](OC)[C@@H](O[C@H]4C[C@H](OC)[C@@H](NC)[C@H](C)O4)[C@H](C)O3)[C@@H](C)/C=C/C=C3\CO[C@@H]4[C@H](O)C(C)=C[C@@H](C(=O)O1)[C@]34O)O2
outcome [1]: inactive | AC50 [2]: 3.98 µM (active) | AC50 [3]: 8.45 µM (active) | AC50 [4]: 7.15 µM (active) | AC50 [5]: 8.8 µM (active) | AC50 [6]: 9.47 µM (active) | AC50 [7]: 6.98 µM (active) | AC50 [8]: 10.9 µM (active) | AC50 [9]: 5.78 µM (active) | outcome [10]: inactive

CCCCOC(=O)[C@@H](C)Oc1ccc(Oc2ccc(C#N)cc2F)cc1
outcome [1]: inactive | outcome [2]: inactive | outcome [3]: inactive | outcome [4]: inactive | outcome [6]: inactive | outcome [7]: inactive | outcome [8]: inactive | AC50 [9]: 0.811 µM (active) | outcome [10]: inactive

CCOP(=S)(Oc1cnc(C(C)(C)C)nc1)OC(C)C (configuration not stated)
AC50 [1]: 31.9 µM (active) | outcome [2]: inactive | AC50 [3]: 36.8 µM (active) | outcome [4]: inactive | outcome [6]: inactive | outcome [7]: inactive | outcome [8]: inactive | outcome [9]: inactive | outcome [10]: inactive
